We go through 40 compounds from PubChem BioAssay (Tox21).

The structures appear in SMILES notation. Several values for one entry are separate records, joined by “and”; a condition that tells them apart may be missing. Equal values may be shown once. Results filed as inconclusive are left out. Entries that show only a call come without a potency. The source holds several records for some structures; these can differ, active in one and inactive in another. Activity calls are given as the source filed them. Calls follow the shape of the dose curve; as a rule, active = well fitted activation curve with a large enough effect in the repeat runs; inconclusive = weak or mixed curves; inactive = flat fitted curve, though single readings scatter.
Potency is read from the fitted curve at half-maximal effect.

A short description of this assay: A CellTox Green Cytotoxicity Assay to monitor cytotoxicity in HEK293 cells - 32 hour (AID 1224881). Also: nearly all actives have a fitted effect of over 40% in size. The following applies: CellTox Green fluorescence; series mostly up to 76.8 µM. An excerpt: National Center for Advancing Translational Sciences [NCATS]
NIH Chemical Genomics Center [NCGC]
U.S. Environmental Protection Agency [EPA]
National Institutes of Environmental Health Sciences [NIEHS]
National Toxicology Program [NTP]
Cell-based models are critical for drug discovery. Determining the natural cytotoxic effects resulting from test compounds is an essential research activity. A CellTox Green Cytotoxicity Assay to monitor cytotoxicity in real time of continues cell culture during 40 hours of the compound treatment was used to screen Tox21 10K library compounds in Hek293 cells. CellTox Green Cytotoxicity Assay is a nonlytic, homogeneous, biofluorescent method to measure cytotoxicity in cell culture after experimental manipulation. The assay system uses a proprietary asymmetric cyanine dye that is excluded from viable cells but preferentially stains the dead cell's DNA. […] Viable cells produce no appreciable increases in fluorescence. Therefore, the fluorescence signal produced by the binding interaction with dead cell DNA is proportional to cytotoxicity.
The mixture of Hek293 cell suspension and reagents were dispensed at 600cells/6 ul/well in 1536-well tissue culture treated black solid bottom plates using a Multidrop dispenser. After the assay plates were incubated at a 37 C/5% CO2 incubator for 5 hours, 23 nL of compounds dissolved in DMSO, positive and negative controls was transferred to the assay plate by a pintool work station. The plates were incubated at 37 C for 40 hours. The fluorescence intensity were measured at 0h, 8h, 16h, 24h, 32h and 40h time points using ViewLux plate reader during compound treatment.
In the case of `CCCC(=O)OC[C@@H](OC(=O)CCC)[C@@H](OC(=O)CCC)[C@H](Cn1c2nc(=O)[nH]c(=O)c-2nc2cc(C)c(C)cc21)OC(=O)CCC`, the Potency is 21.3 µM (active). Still for that read-out and setting: under `CCCCCCCCCCCC[N+](C)(C)CCCCCCCCCCCC` stands 15.5 µM (active); under `CCCCCOc1ccccc1/C(=C\SC)n1ccnc1`, “inactive”. With `O=c1cc(-c2ccc(O)cc2)oc2cc(O)cc(O)c12`, the Potency result is “inactive”. On the same count and under the same terms, under `CCC(N)(CO)CO` stands “inactive”. Same read-out and setting: the same measure for `CC1=C(C(=O)OC(C)C)C(c2cccc([N+](=O)[O-])c2)C(C(=O)OC2CN(C(c3ccccc3)c3ccccc3)C2)=C(N)N1` (stereo not given): “inactive”. Regarding `CC(NN)c1ccccc1` (stereo not given), the cytotoxicity increase is -15.1% [at 15.8 µM] (inactive).

Turning to `COc1cc(-c2ccc(N=C=O)c(OC)c2)ccc1N=C=O`, the Potency entry is “inactive”. On the same count and under the same terms, under `CC(C)C(C)(C)C(C)(C)C(C)(C)S` stands “inactive”; under `CCCCCCCCNC(C)C(O)c1ccc(SC(C)C)cc1` (stereo not given), 16.9 µM (active). Turning to `O=C(NO)C1(NS(=O)(=O)c2ccc(Oc3ccc(F)cc3)cc2)CCOCC1`, the Potency entry is “inactive”. As to `[O-][n+]1ccccc1SSc1cccc[n+]1[O-]`, the Potency is 2.93 µM (active). For the compound `CC(C)(C)c1ccc(C(=O)CCCN2CCC(OC(c3ccccc3)c3ccccc3)CC2)cc1`, the Potency is 23.9 µM (active). With `OCCN1CCN(CC/C=C2/c3ccccc3Sc3ccc(C(F)(F)F)cc32)CC1`, the Potency is 26.8 µM (active). As for `CCN(C(=O)c1cc(C)cc(OC[C@H](C)Nc2ccncc2)c1)C(C)C`, the Potency result was “inactive”. Still for that read-out and setting: the same measure for `CCCCCCCCCCCCCCCC[N+](C)(C)CCN(Cc1ccc(OC)cc1)c1ncccn1`: 9.52 µM (active); for `CC[C@H](c1ccc(O)cc1)[C@@H](CC)c1ccc(O)cc1`: 38.9 µM (active) and inactive. `CC(C)(C)c1ccc(C(=O)O)cc1`: the Potency result is “inactive”. Same read-out and setting: under `O=C(Nc1cccc(C(F)(F)F)c1)c1cc(Br)cc(Br)c1O` stands “inactive”; under `O=C(OCC1CO1)C1CCCCC1C(=O)OCC1CO1` (stereo not given), “inactive”. On the same count and under the same terms, under `CCCCCCC[N+](CC)(CC)CCCCc1ccc(Cl)cc1` stands 5.35 µM (active); under `O=c1[nH]cnc2nc[nH]c12`, “inactive”; under `O=C1C=CC(=O)N1c1ccc(Cc2ccc(N3C(=O)C=CC3=O)cc2)cc1`, 19.5 µM (active). As to `O=C(N/N=C/c1ccccc1O)c1ccncc1`, the Potency result is “inactive”. Same read-out and setting: under `O=C(Nc1ccc(Oc2ccc(Cl)cc2)c(Cl)c1)c1cc(I)cc(I)c1O` stands “inactive”; under `O=[N+]([O-])c1ccccc1Nc1ccccc1`, “inactive”. On the same count and under the same terms, under `Cc1c(C)c2c(c(C)c1OC(=O)CCC(=O)O)CC[C@@](C)(CCC[C@H](C)CCC[C@H](C)CCCC(C)C)O2` stands “inactive”; under `CCCCCCCCCCCC(=O)NCCCN(C)C`, 54.9 µM (active); under `CC1=NC(C)OC1C` (stereo not given), “inactive”. The same measure, in the same setting: under `CCCCCCCCCCCCCCCCCC[N+](C)(C)Cc1ccccc1` stands 24.8 µM (active); under `O=c1[nH]sc2cc(Cl)ccc12`, “inactive”; under `CCCCCCCCOC(=O)c1ccc(O)cc1`, 43.5 µM (active) and 43.6 µM (active). Turning to `O=C(O)c1cc(O)c2c(c1)C(=O)c1cccc(O)c1C2=O`, the Potency entry was “inactive”. As for `CCCCCCCCCCn1cc[n+](CCCCCCCCCC)c1C`, the Potency is 19.5 µM (active).

As to `CCCCCCCCCCC=O`, the Potency entry was “inactive”. The same measure, in the same setting: under `CC(=O)S[C@@H]1CC2=CC(=O)CC[C@]2(C)[C@H]2CC[C@@]3(C)[C@@H](CC[C@@]34CCC(=O)O4)[C@H]12` stands “inactive”; under `NC(=O)CC[C@@H]1NC(=O)[C@H](Cc2ccccc2)NC(=O)[C@H](Cc2ccc(O)cc2)NC(=O)CCSSC[C@@H](C(=O)N2CCC[C@H]2C(=O)N[C@@H](CCCN=C(N)N)C(=O)NCC(N)=O)NC(=O)[C@H](CC(N)=O)NC1=O`, “inactive”. With `Cc1cc(O)c(C(C)(C)C)cc1C(C)(C)C`, the Potency is 24.5 µM (active). Regarding `C[C@@H]1C[C@H]2[C@@H]3CCC4=CC(=O)C=C[C@]4(C)[C@@]3(Cl)[C@@H](O)C[C@]2(C)[C@@]1(OC(=O)c1ccco1)C(=O)CCl`, the Potency entry is “inactive”.

For the compound `CN(C)[C@@H]1C(=O)C(C(N)=O)=C(O)[C@@]2(O)C(=O)C3=C(O)c4c(O)ccc(Cl)c4[C@@H](O)[C@H]3C[C@@H]12`, the Potency entry is “inactive”.
